AID504770: growth inhibitors of E. coli YBA685 in a screen for V. cholerae RctB (chromosome II replication) inhibitors | E. coli YBA685 rctB-dependent plasmid, OD600 growth, 3 h; hits give low values | z-score (test concentration not listed) | 130,000 compounds, 0.27% hits | AID 504770; in the data active means z-score below about -2, passing the limit was not always enough
Mtb MbtI inh: blocks the Mycobacterium tuberculosis siderophore enzyme MbtI. P9WFX0. purified MbtI enzyme, fluorescence intensity read-out. inhibition, % (concentration not given with the values). 100,000 compounds, 0.89% hits; in the data active means inhibition mostly above about 56%, no sharp cut-off; inactive means mostly below about 77%
MenB inh: Mtb MenB enzyme inhibition; P9WNP5; MenB enzyme assay, absorbance read-out; inhibition, % (no concentration beside the values); 100,000 compounds, 0.43% hits; in the data active means inhibition above about 21%, passing the limit was not always enough
Target sequence (P9WNP5 whole entry, looked up): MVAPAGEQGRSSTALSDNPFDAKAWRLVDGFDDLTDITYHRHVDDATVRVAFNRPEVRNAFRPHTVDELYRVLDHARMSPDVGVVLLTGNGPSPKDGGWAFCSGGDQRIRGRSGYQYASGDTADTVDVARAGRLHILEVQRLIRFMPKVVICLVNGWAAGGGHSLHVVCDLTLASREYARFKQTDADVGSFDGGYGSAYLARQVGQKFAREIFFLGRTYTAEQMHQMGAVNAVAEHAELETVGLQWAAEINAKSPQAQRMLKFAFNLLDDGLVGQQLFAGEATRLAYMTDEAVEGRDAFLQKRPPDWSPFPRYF
PV pol inh: poliovirus RNA polymerase inhibition | P03300 | poliovirus polymerase elongation, fluorescence polarization; hits give low values | % elongation, % (compound at 16.7 µg/mL) | 150,000 compounds, 0.66% hits | AID 588519; in the data active means % elongation below about 90%
Active calls of the source: *; · = not tested or not shown. An excerpt weighted towards active compounds, which were near 1.4% of everything screened.

SMILES	AID504770	Mtb MbtI inh	MenB inh	PV pol inh
CCn1cc(C(=O)N2CCN(c3ccccc3)CC2)c(=O)c2cc(S(=O)(=O)N(C)C3CCCCC3)ccc21	·	·	·	68*
O=S(=O)(NCC1COc2ccccc2O1)c1cccs1 (stereo not given)	-0.15	·	·	·
CC1=C(C)NC(=S)SC1	1.6	97*	-20	99
CCOC(=O)N1CCC(NCC2C(Oc3ccc(Cl)cc3)C(=O)N2c2ccccc2C)CC1 (stereo not given)	0.9	-3	·	·
COc1cc2cc3c4cc(OC)c(OC)cc4cc[n+]3c(C)c2cc1OC	-0.35	55	3	88*
CC(=O)c1ccc(N2CCN(C(=O)Nc3cn(CC(C)C)c(=O)c4ccccc34)CC2)cc1	·	·	·	76*
Cc1ccc(-n2c3c(cc(C(N)=O)c2=O)C(=O)CC(C)(C)C3)cc1	-0.8	2	-19	102
CC(N)c1cccnc1 (stereo not given)	0	-2	-16	102
C/C(=N\N)c1ccc(Cl)c(Cl)c1Cl	-0.45	0	-2	104
CCOC(=O)C1CCCN(C(=O)CSCc2nc(-c3ccc(Cl)cc3)oc2C)C1 (stereo not given)	0.05	59	4	99
C=CCNC(=S)C(=O)Nc1ccccc1	1.6	·	-42	81*
COC(=O)c1c(-c2cccs2)csc1NC(=O)COc1ccc(C(C)C)cc1	·	·	·	70*
O=C(c1ccc2nc3ccc(Cl)cc3c(=O)n2c1)N1CCCCCC1	0.3	-17	-8	102
CC(C)Cn1c(SCc2nnc(-c3cccs3)o2)nc(O)cc1=O	-1.1	17	-165	83*
COc1cc(C(=O)C(C#N)c2nc3ccccc3s2)cc(OC)c1OC (stereo not given)	-0.3	·	-9	104
O=C1NC(=S)NC(=O)C1=C/C=C/c1ccco1	0.8	62	-44	72*
COC(=O)c1c(-c2cccs2)csc1NC(=O)COc1c(C)ccc(C)c1C	·	·	·	62*
O=c1[nH]ccn(-c2ccccc2)c1=O	-0.2	1	-51	103
O=C(Cc1nc2ccccc2[nH]1)c1ccccc1	1	7	·	98
CC(C)(CNc1nsc2ccccc12)N1CCOCC1	-0.85	50	2	89*
Cc1c(-c2ccnc(N)n2)cnn1-c1ccccc1	-0.6	·	·	·
COc1ccc(NC(=O)CCc2nc3cc(S(=O)(=O)N4CCCCC4)ccc3n2C)cn1	0.4	95*	-27	79
Cc1csc2ncnc(N3CCN(C(=S)NCC4CC4)CC3)c12	-0.65	36	-5	88*
O=C(NCc1ccccc1)N1CCCCC1	0	-4	9	100
CSc1ncc2c(n1)-c1ccccc1N(C)S2(=O)=O	-0.9	65	0	101
SMILES	AID504770	Mtb MbtI inh	MenB inh	PV pol inh
O=C(CSc1cccc[n+]1[O-])c1ccccc1F	1.1	22	-46	98
O=C(c1cc2c(s1)CCCCCC2)N1CCC2(CC1)OCCO2	-0.1	1	-8	99
c1ccc(-c2noc(C3CCCO3)n2)nc1 (stereo not given)	-0.1	5	-14	99
Cc1nc2ccc(N=Cc3ccc(Br)cc3)cc2s1	-2.4*	-1	-12	105
COc1ccc(CNC(=O)Nc2cn(CC(C)C)c(=O)c3ccccc23)c(OC)c1	·	·	·	-10*
NC(=S)Cc1nc2n(n1)Cc1ccccc1-2	1.8	77*	-16	83*
N#Cc1sccc1CSc1ccc(Cl)cc1	0.8	·	·	·
CC(C)(C)C1CCc2onc(C(=O)Nc3sc4c(c3C#N)CCCC4)c2C1 (stereo not given)	·	·	·	82*
S=C(S)N1CCCC1	-3.5*	96*	-60	108
Fc1ccccc1-c1nc(-c2cccs2)c(-c2cccs2)[nH]1	2	117	-5	104
Cc1ccc(Cc2c[nH]c(=S)s2)cc1	-1.3	90*	-65	103
CC(=O)N1CCN(C(=S)c2ccc(-c3ccc(C)cc3)o2)CC1	-0.05	80	2	96
NC(=O)c1ccsc1NC(=O)Cc1ccc(S(=O)(=O)N2CCOCC2)s1	-5.4*	-7	-11	112
O=C(O)C1CSC2(CCN(Cc3ccccc3)CC2)N1 (stereo not given)	0	-3	38*	99
Cc1ccc(OC(=O)c2ccno2)cc1	1.5	·	·	·
Cc1ccc(C(=S)N2CCOCC2)cc1	0	97*	1	98
COCc1c(CSSCc2cnc(C)c(O)c2COC)cnc(C)c1O	-0.45	22	38*	86*
CN1C(=O)NC(=O)/C(=C\C=C\c2ccco2)C1=O	-0.15	21	-268	105
O=C1CCCCCN1Sc1ccccc1	-0.5	70*	9	102

High-throughput results (PubChem)
